# Compound activity from PubChem BioAssay.
# ATXN viability = viability counter-screen for ATXN expression inhibitors. S2 cells (HEK-293 line with an ATXN2-luciferase reporter) viability, CellTiter-Fluor protease fluorescence, 24 h. Potency, µM (doses to about 56.7 µM), usual class: cytotoxic. 400,000 compounds, 0.49% hits; further: nearly all actives have a fitted effect of over 40% in size
# A549 tox = kills or reduces viability of A549 cells in Nrf2 counter-screen; A549 ARE-Fluc cells, CellTiter-Fluor viability, 18-24 h; Potency, µM (series often up to 46 µM), without a hit: at the highest dose activity change, negative = cytotoxicity, usual class: inhibitors; 390,000 compounds, 0.16% hits; further: on the % scale 0 is the no-effect control and ±100 the full control effect
#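 A549 ARE_Fluc cells in 5% FBS OPTI-MEM were exposed to compounds in concentration-response for 18-24 h at 37 deg C. Viability was read by CellTiter-Fluor fluorescence (Ex 405/Em 525) after 30 min, before the luciferase read.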
# Nrf2 inh = inhibitors of Nrf2 signaling | A549 ARE-Fluc reporter, luciferase luminescence, 18-24 h | Potency, µM (highest dose often 46 µM), for inactives: at the top dose activity change, negative = inhibition, hits mostly inhibitors | 360,000 compounds, 2.1% hits | AID 504444; further: on the % scale 0 is the no-effect control and ±100 the full control effect; nearly all actives have a fitted effect of over 60% in size
#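 In this cell-based qHTS, ARE-driven firefly luciferase in A549 cells reports Nrf2 activity; the luminescent signal after BugLite lysis is the measured value, with a prior CellTiter-Fluor read for cell health.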
# TGFb inhibitor = blocks TGF-b signaling; HepG2 CAGA-GFP TGF-b/SMAD3 reporter, GFP fluorescence, 18 h; TGF-beta stimulated, 500 pg/mL final; Potency, µM (series often up to 46.1 µM), for the others: at the highest dose activity, negative = inhibition, hits mostly inhibitors; 410,000 compounds, 1.2% hits; AID 588855; further: on the % scale 0 is the no-effect control and ±100 the full control effect; nearly all actives have a fitted effect of over 65% in size
#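 Read-out: total well GFP (ex488/em500-530) summed from mean per-cell fluorescence. Cells: HEPG2 CAGA-GFP, 1% FBS DMEM, 18 h at 37 degrees C with 500 pg/mL final TGF-beta. Unstimulated wells served as the full-inhibition control; stimulated DMSO wells = 0%.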
# HepG2 tox = HepG2 cytotoxicity, counter-screen for TGF-b inhibitors | AID 588856 | 410,000 compounds, 0.76% hits | Potency, µM (highest dose often 46.1 µM), inactives show top-dose activity change, negative = cytotoxicity, most hits filed as cytotoxic | HepG2 CAGA-GFP viability, ATP luminescence, 18 h
#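 HepG2 CAGA-GFP cells (1000/well, DMEM with 1% FBS) received compound, then TGF-beta at 500 pg/mL final, and were incubated 18 hours at 37 degrees C. Viability was read by CellTiter-Glo luminescence. Media-only wells were set as complete cell-killing and DMSO as no toxicity.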
# ATXN2 expr inh = inhibitors of ATXN2 expression; HEK-293 ATXN2-luciferase reporter, luminescence, 24 h; 360,000 compounds, 0.72% hits; Potency, µM (doses to about 57 µM), without a hit: at the top dose activity change, negative = inhibition, hits mostly inhibitors; further: on the % scale 0 is the no-effect control and ±100 the full control effect; nearly all actives have a fitted effect of over 55% in size
#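 qHTS (up to 57 uM final) was run with 24 h compound exposure of reporter cells at 37 °C. Each well was multiplexed: SteadyGlo luminescence measured ATXN2-luciferase expression after a fluorogenic Gly-Phe-AFC viability readout (25 uM final).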
# An asterisk follows results filed as active; i = inactive; ? = inconclusive; · = no result shown; [ ] = remark or other dose. Most compounds without a hit are left out; they make up all but 3.8% or so of the library. The call rests on the fitted dose curve; in most records, active means well fitted curve in the direction sought with a large enough effect; inconclusive means small, poorly fitted or top-dose-only effect, or another doubt; inactive means no such curve, though single readings can be large; an effect the other way counts as inactive or inconclusive. Potency means the concentration at half of the fitted maximal effect.
SMILES,ATXN viability,A549 tox,Nrf2 inh,TGFb inhibitor,HepG2 tox,ATXN2 expr inh
CCOC(=O)N1CCN(c2ccnc3cc(Cl)ccc23)CC1,i,1.4%,?,-20.4%,-21.9%,?
O=C(NCc1ccc(F)cc1Cl)c1ccc(CSCc2ccccc2Cl)o1,·,-0.7%,·,12.6µM*,-32.3%,·
COc1ccccc1N(C(=O)c1snc(C(N)=O)c1N)C(C(=O)NC1CCCCC1)c1cccc(OC)c1OC (centres undefined),i,-23.1%,?,-12.9%,4.9%,-0.7%
Cc1ccc(CNC(=O)c2ccc([N+](=O)[O-])o2)cc1,?,-16.1%,-3.1%,-18.3%,14.1µM*,1.1%
Cc1ccc(S(=O)(=O)N2CCOC2CNC(=O)C(=O)NCCCc2ccccc2)cc1 (centres undefined),i,0.4%,20.6µM*,-34.2%,-24.2%,-22.4%
COc1ccc(N=Nc2ccc(O)c3ncccc23)cc1,?,?,11.6µM*,?,-3.7%,·
C[C@H]1CN([C@@H](C)CO)S(=O)(=O)c2ccc(C3=CCCC3)cc2O[C@@H]1CN(C)C(=O)C1CCCCC1,20µM*,·,·,?,-37.8%,?
COc1cc2c(NC3CCN(C)CC3)nc(N3CCCN(C)CC3)nc2cc1OCCCN1CCCC1,·,·,·,-20.4%,-2.3%,·
COc1ccccc1NS(=O)(=O)c1cccc(NC(=O)c2sc3ccccc3c2Cl)c1,i,-22.7%,9.2µM*,0.0%,-9.1%,-16.5%
COC(=O)c1cc(OC)c(OC)cc1NC(=S)Nc1cc(Cl)ccc1OC,i,-9.3%,?,-27.7%,-0.7%,3.2%
CCCCN(C)c1c(C)nc2ccc(C(=O)Nc3cc(-c4ccccc4)ccc3OC)cn12,?,·,·,?,12.6µM*,?
CC1=C(C(=O)N(C)C)CC(CC(=O)NCc2cccc3ccccc23)C(=O)N1CCCN1CCCC1=O (centres undefined),i,·,·,-11.9%,-0.6%,6.5%
Nc1nc(Cl)nc2c1ncn2[C@@H]1O[C@H](CO)[C@@H](O)[C@H]1F,·,·,·,·,·,0.0097µM*
Cc1nc(-c2cccc(NC(=O)Nc3ccc([N+](=O)[O-])cc3)c2)no1,i,?,·,?,-56.0%,12.6µM*
O=C(Cn1c(=O)c(CNc2ccccc2)cc2cc3c(cc21)OCCO3)Nc1ccccc1Cl,·,0.3%,27.8%,-0.9%,-0.3%,·
COc1cc2oc3ccccc3c2cc1N(CC(=O)N(C)C)S(=O)(=O)c1ccccc1,i,-0.3%,16.5%,-16.4%,-3.3%,7.9%
COc1ccc(NC(=O)CSc2nnc3n2CCCCC3)cc1OC,i,·,·,-4.3%,-11.3%,·
CCOC(=O)c1ccccc1NC(=O)N1CCC(CN2CCCCC2)CC1,i,1.4%,?,-15.5%,-3.6%,-6.3%
CCc1nc2ccc(C(=O)Nc3ccc(OC)c(OC)c3)cn2c1N(C)CCC(C)C,·,·,·,14.1µM*,20µM*,?
COc1ccc(C(=O)NCc2ccc3c(c2)CCN3C(=O)c2cccc(C)c2)cc1OC,·,1.0%,·,1.4%,-9.3%,·
O=C(Nc1ccc(Cl)cc1Cl)c1cc(S(=O)(=O)NCc2ccc3c(c2)OCO3)ccc1F,·,-5.9%,·,?,-40.1%,·
O=C(CNc1cccc2ccccc12)N/N=C/c1ccc([N+](=O)[O-])o1,?,?,16.4µM*,6.31µM*,7.94µM*,?
CCc1ccc(C(=O)COC(=O)c2cc([N+](=O)[O-])ccc2NCCO)cc1,i,14.6µM*,7.31µM*,-4.7%,-5.4%,-23.3%
O=c1c(Cc2ccc(F)cc2)c(O)ccn1CCCn1ccnc1,i,0.2%,11.2%,2.1%,26.7%,·
Cc1ccc(S(=O)(=O)N2CCOCC2)cc1C(=O)OCCOc1cccc(Cl)c1,i,0.0%,?,1.7%,8.2%,-13.8%
SMILES,ATXN viability,A549 tox,Nrf2 inh,TGFb inhibitor,HepG2 tox,ATXN2 expr inh
COc1ccc(NC(=O)c2ccc(CNS(=O)(=O)c3ccc4c(c3)C(C)(C)C(=O)N4C)cc2)cc1,·,-0.9%,-10.0%,-16.4%,-20.8%,·
O=C(CNCC1CCCCC1)Nc1ccc(OC(F)(F)F)cc1,i,-3.0%,-5.0%,15.8µM*,-88.6%,-10.1%
COc1ccc(Cn2cccc(NC(=O)Nc3ccc(F)cc3)c2=O)cc1,i,-1.0%,?,?,-35.3%,-30.7%
C=CCn1c(COc2ccccc2)nnc1SC(C)C(=O)N/N=C/c1cc(Cl)ccc1O (centres undefined),i,-1.3%,14.7%,-1.2%,-13.7%,14.1µM*
CCC(=O)Nc1ccc(NC(=O)CSc2nc3cc4c(cc3cc2C)CCC4)cc1,?,?,23.1µM*,0.5%,-7.3%,-29.4%
CCn1c(=NC(=O)CS(=O)(=O)c2ccc(C)cc2)sc2cccc(OC)c21,i,-23.2%,23.1µM*,?,-28.7%,-18.5%
CCOC(=O)c1ccccc1OC(=O)CS(=O)c1ccccc1[N+](=O)[O-] (centres undefined),i,-4.5%,-1.6%,-29.8%,-21.9%,2.2%
CC(CNCCCn1ccc(NC(=O)OCc2ccccc2)nc1=O)c1ccccc1 (centres undefined),i,2.5%,5.1%,-6.0%,-5.8%,-25.0%
Cc1cc[n+](C(C)C(=O)c2ccc(Cl)cc2)cc1 (centres undefined),i,-2.7%,?,15.0%,-3.4%,-16.7%
CC(=O)c1c(C)[nH]c(C(=O)OCC(=O)c2c(N)n(CC(C)C)c(=O)n(C)c2=O)c1C,?,-2.1%,18.4µM*,2.2%,-4.7%,·
CCc1nc2ccc(C(=O)Nc3cc(-c4ccccc4)ccc3OC)cn2c1N(CCN(C)C)CC1CC1,28.2µM*,·,·,?,-96.4%,?
Oc1ccc(N=Nc2ccc3c(c2)OCCO3)c2cccnc12,10µM*,?,?,3.8%,0.7%,?
CCCCCCCCCCCC[n+]1ccc(/C=C/c2c[nH]c3ccccc23)c2ccccc21,·,·,·,?,-58.3%,·
O=C(CCN1CCN(c2ccccc2)CC1)N/N=C/c1ccc([N+](=O)[O-])o1,i,?,20.6µM*,?,-63.9%,?
C=CC[C@@H](CC(=O)N(CCO)Cc1ccccc1)C(=O)N[C@H](COC(=O)[C@H](CC=C)CC(=O)OC(C)(C)C)Cc1c[nH]c2ccccc12,22.4µM*,?,?,?,-1.9%,?
CC(C)(C)OC(=O)C[C@@H]1C/C=C\C[C@@H](CC(=O)N(CCO)Cc2ccccc2)C(=O)N2CCC[C@@H]2COC1=O,i,-2.4%,7.9%,-3.6%,-1.5%,2.8%
